Inconclusive results are not listed. Calls of active or inactive are those of the source. Rule for the calls, unless noted: active = hit-call score of the fitted dose curve at least 0.9, where 1 is the maximum; inactive = score below 0.9.
Legend:
[1] = CCTE_Shafer_MEA_dev_burst_duration_mean: CCTE's Neural Network Formation Assay for Mean Burst Duration, Shafer Lab (AID 2284045)
In short: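 Primary rat cortical neurons on 48-well 16-electrode MEA plates, exposed from day 0 with renewal at DIV 5 and 9; spontaneous activity recorded on days 5, 7, 9, 12. Well-mean burst duration across bursting electrodes, collapsed as trapezoidal AUC; DMSO baseline.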

[2] = CCTE_Shafer_MEA_dev_interburst_interval_mean: CCTE's Neural Network Formation Assay for Mean Interburst Interval, Shafer Lab (AID 2284046);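 note: well-mean interburst interval of bursting electrodes as AUC over four recording days; curve fitted for decrease in interburst interval relative to DMSO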
In short: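 Developing rat cortical networks on 48-well MEAs receive compound from the day of plating. Burst intervals from each active electrode are averaged per well, and AUC over the recording days is fitted in the negative direction against DMSO.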

[3] = CCTE_Shafer_MEA_dev_inter_network_spike_interval_mean: CCTE's Neural Network Formation Assay for Mean Inter-network Spike Interval, Shafer Lab (AID 2284047)
In short: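 Rat cortical cultures, 1.5 x 10^5 cells/well on 48-well MEA plates; continuous exposure days 0–12, medium and compound refreshed DIV 5, 9. Mean time between consecutive network-spike peaks; AUC across DIV 5/7/9/12; DMSO baseline, negative fitting direction.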

[4] = CCTE_Shafer_MEA_dev_network_spike_number: CCTE's Neural Network Formation Assay for Number of Network Spikes, Shafer Lab (AID 2284048);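 note: synchronized bursts across electrodes counted on days 5 7 9 12 and integrated as AUC; fit as a loss of signal meaning fewer network spikes than DMSO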
In short: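 Primary rat cortical neurons on PEI/laminin 48-well MEA plates, dosed from plating day 0 for 12 days, renewed at DIV 5 and 9. Network spike counts recorded DIV 5, 7, 9, 12, collapsed as trapezoidal AUC; DMSO baseline.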

[5] = CCTE_Shafer_MEA_dev_network_spike_peak: CCTE's Neural Network Formation Assay for Mean Number of Electrodes in Network Spike, Shafer Lab (AID 2284049);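 note: fitted for loss of signal meaning fewer electrodes in network spikes than DMSO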
In short: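 Network-spike peak electrode count from recordings on days 5, 7, 9 and 12 was combined as trapezoidal area under the curve. Rat cortical cultures were treated continuously from plating, with compound renewed at each feed (DIV 5, 9); fits versus DMSO.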

[6] = CCTE_Shafer_MEA_dev_spike_duration_mean: CCTE's Neural Network Formation Assay for Mean Spike Duration, Shafer Lab (AID 2284051);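 note: mean network spike duration pooled as area under curve over DIV 5 to 12 recordings; potency for a decrease in mean network spike duration versus DMSO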
In short: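 Readout is the average length of network spikes, clustered firing across electrodes, summed over DIV 5, 7, 9 and 12 as area under the curve. Neurons from rat cortex developed networks on MEA plates under continuous 12-day exposure.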

[7] = CCTE_Shafer_MEA_dev_network_spike_duration_std: CCTE's Neural Network Formation Assay for Standard Deviation of Network Spike Duration, Shafer Lab (AID 2284052);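 note: area under curve of spike duration SD across recording days 5 to 12; hits are decreases in network spike duration SD versus DMSO vehicle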
In short: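 Read-out is the trapezoidal area-under-the-curve across recordings made on days 5, 7, 9 and 12, fitted in the negative direction against DMSO baseline. Neurons were primary rat cortical cells treated from day 0, with treatment renewed at each feed.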

[8] = CCTE_Shafer_MEA_dev_per_network_spike_spike_number_mean: CCTE's Neural Network Formation Assay for Mean Number of Spikes in a Network Spike, Shafer Lab (AID 2284053);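 note: fitted as decrease in spikes per network spike relative to DMSO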
In short: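 Continuous twelve-day exposure of developing rat cortical networks grown over 16 microelectrodes per well; spontaneous firing is captured at four time points, and the per-network-spike spike number is integrated over development by trapezoidal AUC.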

[9] = CCTE_Shafer_MEA_dev_per_network_spike_spike_percent: CCTE's Neural Network Formation Assay for Percent of Spikes in a Network Spike, Shafer Lab (AID 2284054)
In short: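 Rat primary cortical neurons were grown on 48-well MEA plates (16 electrodes/well), exposed from plating day 0 through day 12, with treatment renewed on DIV 5 and 9. Percent of spikes within 0.05 s network-spike peaks was measured, summarised as AUC across days 5, 7, 9, 12.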

[10] = CCTE_Shafer_MEA_acute_AB: CCTE's Alamar Blue Assay for Cytotoxicity in the Neural Acute Assay, Shafer Lab (AID 2284069; active = hit-call score of the fitted dose curve at least 0.9, where 1 is the maximum;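 note: active compounds lower the viability signal compared with DMSO wells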)
In short: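 Metabolic activity in chemically exposed rat cortical neurons (MEA cultures, day 13/15 post-plating) measured via CellTiter Blue resazurin reduction, 544/590 nm fluorescence; fitted relative to DMSO, with signal loss indicating reduced viability.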

[11] = CCTE_Shafer_MEA_acute_LDH: CCTE's Lactate Dehydrogenase Assay for Cytotoxicity in the Neural Acute Assay, Shafer Lab (AID 2284086; active = hit-call score of the fitted dose curve at least 0.9, where 1 is the maximum;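 note: active means LDH release rises above DMSO vehicle level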)
In short: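 Released lactate dehydrogenase, read at 490 nm, indicated cytotoxicity after acute 40-min compound treatment of rat cortical neuron networks grown on 48-well MEA plates.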

[12] = CCTE_Shafer_MEA_dev_mutual_information_norm: CCTE's Neural Network Formation Assay for Mutual Information Normalization, Shafer Lab (AID 2284091);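 note: mutual information between electrodes summarised as area under curve across four recording days; potency is for a decrease in mutual information relative to DMSO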
In short: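 Primary rat cortical neurons on PEI-coated 48-well MEA plates, 1.5 x 10^5 cells/well, exposed from day 0 through day 12 with re-dosing at DIV 5 and 9. Mutual information between electrodes recorded days 5, 7, 9, 12; trapezoidal AUC, loss-of-signal fit versus DMSO.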

[13] = CCTE_Shafer_MEA_dev_correlation_coefficient_mean: CCTE's Neural Network Formation Assay for Mean Correlation Coefficient, Shafer Lab (AID 2284093);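 note: well mean pairwise spike train correlation integrated as AUC over recording days 5 to 12; potency fitted for loss of correlation relative to DMSO vehicle wells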
In short: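 Read-out: well-mean correlation coefficient of spike trains between electrode pairs, collapsed over four recording days as trapezoidal area-under-the-curve. Developing rat cortical neuron networks grown on MEAs received test chemical continuously from plating.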

[14] = CCTE_Mundy_HCI_Cortical_Synap_Neur_Matur_BPCount: CCTE's Synaptogenesis and Neurite Maturation Assay in rat cortical cells for Branch Point Count, Mundy Lab (AID 2284211)
In short: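 Branch point number is quantified by automated imaging of fluorescently labelled neurites and synapses in rat primary cortical neurons exposed from DIV 7 to DIV 12. Activity is analysed relative to DMSO negative control.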

[15] = CCTE_Mundy_HCI_Cortical_NOG_NeuriteCount: CCTE's Neurite Outgrowth Assay in rat cortical cells for Neurite Count, Mundy Lab (AID 2284212);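 note: cells fixed about two days after chemical exposure began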
In short: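 Neurite number per cell from high-content imaging of betaIII-tubulin immunostaining, with Hoechst nuclear counterstain.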

[16] = CCTE_Mundy_HCI_Cortical_NOG_NeuriteLength: CCTE's Neurite Outgrowth Assay in rat cortical cells for Neurite Length, Mundy Lab (AID 2284213)
In short: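 Neurite length was read by high-content imaging of βIII-tubulin-labelled neurites in rat primary cortical cultures. Activity was fitted relative to DMSO.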

[17] = CCTE_Mundy_HCI_Cortical_Synap_Neur_Matur_NeuriteLength: CCTE's Synaptogenesis and Neurite Maturation Assay in rat cortical cells for Neurite Length, Mundy Lab (AID 2284214)
In short: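 Neurite length in rat primary cortical cultures is imaged after MAP2, synaptophysin and Hoechst staining. Dosing starts DIV 7, ending DIV 12; DMSO serves as negative control and baseline.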

[18] = CCTE_Mundy_HCI_Cortical_Synap_Neur_Matur_NeuriteSpotCountPerNeuron: CCTE's Synaptogenesis and Neurite Maturation Assay in rat cortical cells for Neurite Spot Count per Neuron Count, Mundy Lab (AID 2284215)
In short: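 Rat primary cortical cells received AraC at DIV 5, then chemicals with a media change at DIV 7, and were fixed at DIV 12. Synaptophysin puncta on MAP2-stained neurites per neuron were counted by high-content imaging, fitted relative to DMSO.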

[19] = CCTE_Mundy_HCI_Cortical_Synap_Neur_Matur_SynapseCount: CCTE's Synaptogenesis and Neurite Maturation Assay in rat cortical cells for Synapse Count, Mundy Lab (AID 2284218)
In short: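 Synapse count per neuron is measured in rat cortical neurons exposed to chemicals between DIV 7 and DIV 12, with glial growth arrested by AraC at DIV 5. Synaptophysin and MAP2 staining is imaged automatically; activity is fitted relative to DMSO.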

[20] = CCTE_Mundy_HCI_Cortical_Synap_Neur_Matur_NeuriteCount: CCTE's Synaptogenesis and Neurite Maturation Assay in rat cortical cells for Neurite Count, Mundy Lab (AID 2284222)
In short: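 Chemical exposure runs DIV 7–12 in rat cortical cultures, glia suppressed by AraC at DIV 5; measurement is at DIV 12. Imaging-derived neurite counts are fitted against DMSO baseline.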

[21] = CCTE_Mundy_HCI_Cortical_NOG_NeuronCount: CCTE's Neurite Outgrowth Assay in rat cortical cells for Neuron Count, Mundy Lab (AID 2284236; active = hit-call score of the fitted dose curve at least 0.9, where 1 is the maximum;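 note: neurons counted by imaging betaIII-tubulin and Hoechst stained cortical cells; cells exposed to compound for about 48 hours before fixation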)
In short: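 Read-out: neuron number by high-content imaging of betaIII-tubulin (Alexa Fluor-488) and Hoechst-labelled rat primary cortical cells.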

[22] = CCTE_Mundy_HCI_hNP1_Casp3_7: CCTE's Caspase-Glo 3/7 Assay in human neuroprogenitor cells for Apoptosis, Mundy Lab (AID 2284240)
In short: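 Luminescent caspase-3/7 readout, 26.5 h post-dose, in human neural progenitor cells from WA09 embryonic stem cells. Cells grew 40–44 h at 37 °C, 5% CO2 before chemical addition. Activity analysed as signal increase over DMSO baseline.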

[23] = CCTE_Mundy_HCI_hNP1_CellTiter: CCTE's Cell Titer-Glo 2 Assay in human neuroprogenitor cells for Viability, Mundy Lab (AID 2284241; active = hit-call score of the fitted dose curve at least 0.9, where 1 is the maximum;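 note: a hit is a drop in ATP luminescence versus DMSO meaning reduced viability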)
In short: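 Viability read as luminescent ATP content (CellTiter-Glo, 30 min room temperature) twenty-four hours after dosing, relative to DMSO. Cells: WA09-derived hNP1 neuroprogenitors on poly-L-ornithine/laminin, plated 40 to 44 hours before chemical.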

[24] = CCTE_Mundy_HCI_iCellGluta_NOG_NeuronCount: CCTE's Neurite Outgrowth Assay in iCellGluta cells for Neuron Count, Mundy Lab (AID 2284340; active = hit-call score of the fitted dose curve at least 0.9, where 1 is the maximum;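 note: cells fixed about 48 h after compound addition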)
In short: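 Neuron count read by automated high-content imaging of Hoechst 33342 and betaIII-tubulin/Alexa Fluor-488 labelling in human iPSC glutamatergic neurons. Activity fitted relative to DMSO.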

[25] = CCTE_Mundy_HCI_iCellGluta_NOG_NeuriteCount: CCTE's Neurite Outgrowth Assay in iCellGluta cells for Neurite Count, Mundy Lab (AID 2284342; active = hit-call score of the fitted dose curve at least 0.9, where 1 is the maximum;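 note: chemical exposure about 48 hours starting 2 hours after plating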)

CC1(C)[C@H](C=C(Cl)Cl)[C@@H]1C(=O)O[C@@H](C#N)c1cccc(Oc2ccccc2)c1
outcome [1]: inactive
outcome [2]: inactive
outcome [3]: inactive
AC50 [4]: 4.81 µM (active)
AC50 [5]: 8.44 µM (active)
AC50 [6]: 4.92 µM (active)
AC50 [7]: 4.6 µM (active)
AC50 [8]: 5.97 µM (active)
AC50 [9]: 15 µM (active)
outcome [10]: inactive
outcome [11]: inactive
AC50 [12]: 2.25 µM (active)
AC50 [13]: 4.79 µM (active)
outcome [14]: inactive
outcome [15]: inactive
outcome [16]: inactive
outcome [17]: inactive
outcome [18]: inactive
outcome [19]: inactive
outcome [20]: inactive
outcome [21]: inactive
outcome [22]: inactive
AC50 [23]: 26 µM (active)
outcome [24]: inactive
outcome [25]: inactive

From PubChem BioAssay (EPA / NIEHS)
